In PubChem BioAssay (Tox21):
Where “and” joins values, the source holds several entries; their conditions need not be identical. Identical values can stand only once. Records with an inconclusive call do not appear. The source holds several records for some structures; these can differ, active in one and inactive in another. Calls of active or inactive are those of the source. Unless noted, calls follow the shape of the dose curve; as a rule, active = well fitted curve in the direction sought with a large enough effect in the repeat runs; inconclusive = weak or mixed curves; inactive = no such curve, though single readings can be large; an effect the other way counts as inactive or inconclusive.

Columns and labels:
[1] = qHTS assay to identify small molecule agonists of H2AX (AID 1224845; active = well fitted activation curve with a large enough effect in the signal ratio in the repeat runs, not every such curve was filed as active; the % refers to the signal ratio)
Procedure, shortened: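 Wild-type CHO-K1 cells plated overnight, then exposed 3 hr at 37C to compounds at 15 concentrations (0.76% DMSO). Lysed, then HTRF anti-pH2AX(S139)-cryptate/anti-H2AX-d2 detection after 24 hr at room temperature; emissions 665 and 620 nm.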

[2] = qHTS assay to identify small molecule agonists of the hypoxia (HIF-1) signaling pathway (AID 1224846; active = well fitted activation curve with a large enough effect in the signal ratio in the repeat runs, not every such curve was filed as active; the % refers to the signal ratio)
Procedure, shortened: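 A low-serum medium (0.5% dialyzed FBS) holding 2,000 HRE-bla ME-180 cells per well is preincubated for 5 hrs, dosed with compounds by pintool, and kept a further 17 hrs at 37C, 5% CO2 before CCF4-AM FRET detection of beta-lactamase.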

[3] = qHTS assay to identify small molecule agonists of H2AX - cell viability counter screen (AID 1224847; calls by dose curve; also: top concentration of the series differs between compounds; nearly all actives have a fitted effect of over 30% in size)
Procedure, shortened: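 Cells plated first: CHO-K1, 1000 per well in 10% FBS medium, incubated overnight at 37C. Then 15-point compound titration added (final DMSO 0.76%) for 3 hr. Finally CellTiter-Glo added and luminescence read.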

[4] = qHTS assay to identify small molecule antagonists of the estrogen related receptor (ERR) signaling pathway from Tox21 library (AID 1224848); also: nearly all actives have a fitted effect of over 50% in size
Procedure, shortened: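 Cells: ERR line, 2,000/well; 6 h preincubation 37 C/5% CO2. Cpd in DMSO via pin tool; 18 h, 37 C. ONE-Glo, 30 min RT, luminescence.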

[5] = qHTS assay to identify small molecule agonists of the estrogen related receptor (ERR) signaling pathway from Tox21 library (AID 1224849; calls by dose curve; also: nearly all actives have a fitted effect of over 15% in size); conditions: ERR reporter cell line, ONE-Glo luciferase, 18 h
Procedure, shortened: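 Screening used an NTP-provided ERR luciferase cell line. Compounds in DMSO were added 6 h after seeding and left 18 h at 37 C before a 30 min ONE-Glo step and luminescence reading.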

[6] = qHTS RealTime-Glo MT Cell Viability Assay in HepG2 cells - 24 hour (AID 1224867); also: nearly all actives have a fitted effect of over 50% in size
Procedure, shortened: (§1)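 HepG2 suspension premixed with RealTime-Glo reagents is plated at 600 cells per well and left 5 h at 37 C/5% CO2. Compounds in DMSO then go in, and bioluminescence reflecting viable cell number is recorded over 40 h.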

[7] = qHTS RealTime-Glo MT Cell Viability Assay in HEK293 cells - 32 hour (AID 1224868); also: top concentration of the series differs between compounds; nearly all actives have a fitted effect of over 50% in size
Procedure, shortened: (§2)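 Reads taken at 0, 8, 16, 24, 32 and 40 h from the same wells. HEK293 cells (600/well) carried RealTime-Glo reagents from seeding, with compound added after a 5 h settle at 37 C.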

[8] = A CellTox Green Cytotoxicity Assay to monitor cytotoxicity in HEK293 cells - 0 hour (AID 1224869); also: nearly all actives have a fitted effect of over 50% in size
Procedure, shortened: (§3)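 Fluorescence intensity, read at 0, 8, 16, 24, 32 and 40 h of compound treatment, reflected dye binding to DNA of dead HEK293 cells; compounds (23 nL, DMSO) were added 5 h after plating cells with reagent.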

[9] = qHTS RealTime-Glo MT Cell Viability Assay in HepG2 cells - 40 hour (AID 1224870); also: nearly all actives have a fitted effect of over 50% in size
Procedure, shortened: (§4)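 HepG2 cells mixed with RealTime-Glo MT reagents (NanoLuc plus cell-permeant prosubstrate) were seeded at 600 cells/well, incubated 5 h at 37 C/5% CO2, then pinned with compounds in DMSO; nonlytic luminescence tracked viability during 40 h treatment.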

[10] = A CellTox Green Cytotoxicity Assay to monitor cytotoxicity in HEK293 cells - 40 hour (AID 1224871); also: nearly all actives have a fitted effect of over 45% in size
Procedure, shortened: as §3

[11] = qHTS RealTime-Glo MT Cell Viability Assay in HEK293 cells - 16 hour (AID 1224872)
Procedure, shortened: as §2

[12] = qHTS RealTime-Glo MT Cell Viability Assay in HepG2 cells - 8 hour (AID 1224873); also: nearly all actives have a fitted effect of over 55% in size
Procedure, shortened: as §4

[13] = qHTS RealTime-Glo MT Cell Viability Assay in HEK293 cells - 40 hour (AID 1224874); conditions: RealTime-Glo luminescence; max response: stronger effect = lower value; also: nearly all actives have a fitted effect of over 50% in size
Procedure, shortened: (§5)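 Viable HEK293 cells reduce a cell-permeant prosubstrate; the product diffuses out and is consumed by NanoLuc in the medium to give light. Compounds went in after a 5 h incubation and plates were read over the treatment course.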

[14] = A CellTox Green Cytotoxicity Assay to monitor cytotoxicity in HEK293 cells - 24 hour (AID 1224875); also: nearly all actives have a fitted effect of over 45% in size
Procedure, shortened: as §3

[15] = A CellTox Green Cytotoxicity Assay to monitor cytotoxicity in HepG2 cells - 16 hour (AID 1224876); also: nearly all actives have a fitted effect of over 45% in size; also: potency is read from the fitted curve at half-maximal effect
Procedure, shortened: (§6)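 Using 1536-well format, dye-containing HepG2 suspension was seeded, allowed 5 h at 37 C/5% CO2, dosed by pintool with compounds, positive and negative controls, and imaged for fluorescence across 40 h.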

[16] = qHTS RealTime-Glo MT Cell Viability Assay in HepG2 cells - 32 hour (AID 1224877); also: nearly all actives have a fitted effect of over 55% in size
Procedure, shortened: as §1

[17] = A CellTox Green Cytotoxicity Assay to monitor cytotoxicity in HepG2 cells - 24 hour (AID 1224878); also: nearly all actives have a fitted effect of over 45% in size
Procedure, shortened: as §6

[18] = A CellTox Green Cytotoxicity Assay to monitor cytotoxicity in HepG2 cells - 40 hour (AID 1224879); also: nearly all actives have a fitted effect of over 40% in size
Procedure, shortened: as §6

[19] = qHTS RealTime-Glo MT Cell Viability Assay in HEK293 cells - 0 hour (AID 1224880)
Procedure, shortened: as §5

[20] = A CellTox Green Cytotoxicity Assay to monitor cytotoxicity in HEK293 cells - 32 hour (AID 1224881); also: nearly all actives have a fitted effect of over 40% in size
Procedure, shortened: as §3
% is scaled to controls: 0 for no effect and ±100 for the full control effect.

CN=C(NC#N)NCCSCc1nc[nH]c1C
inactive: Potency [1] | outcome [2] | Potency [3] | Potency [4] | activity change, positive = activation ([5]; at 92.4 µM (top of the series)) 2.07% | Potency [6] | Potency [7] | Potency [8] | Potency [9] | Potency [10] | Potency [11] | Potency [12] | max response [13] 4.13% and 1.71% | Potency [14] | Potency [15] | Potency [16] | Potency [17] | Potency [18] | Potency [19] | Potency [20]

OCCOCCOCCOCCOCCO
inactive: Potency [1] | outcome [2] | Potency [3] | Potency [4] | activity change, positive = activation ([5]; at 92.4 µM (top of the series)) 2.04% and 4.48% | Potency [6] | Potency [7] | Potency [8] | Potency [9] | Potency [10] | Potency [11] | Potency [12] | max response [13] 2.45% and 0.674% | Potency [15] | Potency [16] | Potency [17] | Potency [18] | Potency [19] | Potency [20]

NC1CCCCC1N (stereo not drawn)
inactive: Potency [1] | outcome [2] | Potency [3] | Potency [4] | activity change, positive = activation ([5]; at 92.4 µM (top of the series)) 1.49% and 5.92% | Potency [6] | Potency [7] | Potency [8] | Potency [9] | Potency [10] | Potency [11] | Potency [12] | max response [13] -12.3% and -1.05% | Potency [14] | Potency [15] | Potency [16] | Potency [17] | Potency [18] | Potency [20]

NCCNCCNCCN
inactive: Potency [1] | outcome [2] | Potency [3] | Potency [4] | activity change, positive = activation ([5]; at 42.5 µM (top of the series)) 0.597% | Potency [6] | Potency [7] | Potency [8] | Potency [9] | Potency [10] | Potency [11] | Potency [12] | max response [13] 2.02% and 3.6% | Potency [14] | Potency [15] | Potency [16] | Potency [17] | Potency [18] | Potency [19] | Potency [20]

CC(=O)OCc1ccc2c(c1)OCO2
inactive: Potency [1] | outcome [2] | Potency [3] | Potency [4] | activity change, positive = activation ([5]; at 92.4 µM (top of the series)) -6.11% and 0.823% | Potency [6] | Potency [7] | Potency [8] | Potency [9] | Potency [10] | Potency [11] | Potency [12] | max response [13] 2.92% and 8.23% | Potency [14] | Potency [15] | Potency [16] | Potency [17] | Potency [18] | Potency [20]

CS(=O)(=O)c1ccc(Cl)cc1
inactive: Potency [1] | outcome [2] | Potency [3] | Potency [4] | activity change, positive = activation ([5]; at 92.4 µM (top of the series)) 8.49% | Potency [6] | Potency [8] | Potency [9] | Potency [10] | Potency [11] | Potency [12] | max response [13] -0.177% and 6.75% | Potency [14] | Potency [16] | Potency [17] | Potency [18] | Potency [19] | Potency [20]
inactive and 38.9 µM (active): Potency [15]

Cc1cc(C)c(O)c(C)c1
inactive: Potency [1] | outcome [2] | Potency [3] | Potency [4] | activity change, positive = activation ([5]; at 92.4 µM (top of the series)) 10.5% and 2.09% | Potency [6] | Potency [8] | Potency [9] | Potency [10] | Potency [11] | Potency [12] | max response [13] 3.39% and -0.795% | Potency [14] | Potency [15] | Potency [16] | Potency [17] | Potency [18] | Potency [19] | Potency [20]

CCCCCC(C)=O
inactive: Potency [1] | outcome [2] | Potency [3] | Potency [4] | activity change, positive = activation ([5]; at 92.4 µM (top of the series)) 9.83% and 4.6% | Potency [6] | Potency [7] | Potency [8] | Potency [9] | Potency [10] | Potency [11] | Potency [12] | max response [13] 0.796% and 0.918% | Potency [14] | Potency [15] | Potency [16] | Potency [17] | Potency [18] | Potency [20]

OC[C@H]1O[C@@H](Oc2ccc(O)cc2)[C@H](O)[C@@H](O)[C@@H]1O
inactive: Potency [1] | outcome [2] | Potency [3] | Potency [4] | activity change, positive = activation ([5]; at 42.5 µM (top of the series)) 7.9% | activity change, positive = activation ([5]; at 92.4 µM (top of the series)) 7.42% | Potency [6] | Potency [8] | Potency [9] | Potency [10] | Potency [11] | Potency [12] | max response [13] 3.45% and 3.98% | Potency [14] | Potency [15] | Potency [16] | Potency [17] | Potency [18] | Potency [19] | Potency [20]

CC(C=O)Cc1ccc(C(C)(C)C)cc1 (stereo not drawn)
inactive: Potency [1] | outcome [2] | Potency [3] | Potency [4] | activity change, positive = activation ([5]; at 92.4 µM (top of the series)) -5.89% and -7.2% | Potency [6] | Potency [7] | Potency [8] | Potency [9] | Potency [10] | Potency [11] | Potency [12] | max response [13] 0.145% and -7.53% | Potency [15] | Potency [16] | Potency [17] | Potency [18] | Potency [19] | Potency [20]

C=CC(C)(C)C
inactive: Potency [1] | outcome [2] | Potency [3] | Potency [4] | activity change, positive = activation ([5]; at 92.4 µM (top of the series)) 1.24% and -3.33% | Potency [6] | Potency [7] | Potency [8] | Potency [9] | Potency [10] | Potency [11] | Potency [12] | max response [13] 1.9% and -10.6% | Potency [14] | Potency [15] | Potency [16] | Potency [17] | Potency [18] | Potency [19] | Potency [20]
